Drawing on PubChem BioAssay (NCI), this text covers growth for 9 compounds.

Assay in all cases: NCI-60 one-dose screen, 48 h (100 = growth as untreated, 0 = no growth, -100 = all killed)
One test deals with NCI-H23 lung. The following applies: 10 µM unless noted.
A further test concerns NCI-H226 lung. As to conditions: 10 µM unless noted.
A further test relates to NCI-H322M lung. The following applies: 10 µM unless noted.
The next test deals with HOP-62 NSCLC. As to conditions: 10 µM unless noted.
In another test the test system is A549/ATCC NSCLC. The following applies: 10 µM unless noted.
The test system of a further test is 786-0 renal. The following applies: 10 µM unless noted.
The next test has as its system COLO 205 colon. As to conditions: 10 µM unless noted.
The next test relates to DU-145 prostate. As to conditions: 10 µM unless noted.
For another test, the system named is K-562 leukemia. As to conditions: 10 µM unless noted.
For a further test, the system named is MALME-3M melanoma. As to conditions: 10 µM unless noted.
In a further test the test system is MDA-MB-231 breast. As to conditions: 10 µM unless noted.
The test system of the next test is RXF 393 renal. As to conditions: 10 µM unless noted.
A further test deals with SF-268 CNS. The following applies: 10 µM unless noted.
For another test, the system named is SF-295 CNS. The following applies: 10 µM unless noted.
Another test deals with SF-539 CNS. The following applies: 10 µM unless noted.
Another test has as its system UACC-257 melanoma. As to conditions: 10 µM unless noted.
The next test concerns M14 melanoma. The following applies: 10 µM unless noted.
The subject of another test is NCI-H522 lung. As to conditions: 10 µM.
The test system of the next test is HOP-92 NSCLC. As to conditions: 10 µM.
A further test has as its system NCI-H460 lung. The following applies: 10 µM unless noted.

SMILES strings stand for the structures. This is part of a sample that, as a whole, favours compounds with a hit. Of some 83,000 tested, about 20% had one in any assay.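 Note: values are percent growth. 100 is the growth of untreated cells, values between 100 and 0 indicate rising inhibition; between -100 and 0 indicates cell death.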 Values without a mark were called inactive. The source made the active and inactive calls. How the source made its calls: active means growth percent below 10; inactive means the rest.

Consider `[N-]=[N+]=Nc1ncc(-c2ccc(C(F)(F)F)cc2)c(NC2CCCCCC2)n1`, for which the growth is 38% [100 µM] in the test with NCI-H23 lung; 60.3% [100 µM] with NCI-H226 lung; 47.6% [100 µM] in the test on NCI-H322M lung; 69.9% [100 µM] in the test on HOP-62 NSCLC; 23.6% [100 µM] in the test with A549/ATCC NSCLC; 38.1% [100 µM] in the test on 786-0 renal. For the same compound, the growth in the test with COLO 205 colon is 36.3% [100 µM]; in the test with DU-145 prostate, 37.1% [100 µM]; in the test with K-562 leukemia, 8.78% [100 µM] (active); in the test on MALME-3M melanoma it was 62.3% [100 µM]; in the test on MDA-MB-231 breast it was 42.3% [100 µM]; in the test on RXF 393 renal it was 43.5% [100 µM]. Further, the growth was 38% [100 µM] in the test with SF-268 CNS; -19.7% [100 µM] (active) in the test on SF-295 CNS; 66.2% [100 µM] with SF-539 CNS; 27.6% [100 µM] with UACC-257 melanoma; 34.7% [100 µM] in the test on M14 melanoma.
Regarding `CC(C)(C)OC(=O)N1C/C(=C\c2ccccc2)C(=O)/C(=C/c2ccccc2)C1`, the growth in the test on NCI-H23 lung is 103%; in the test with NCI-H226 lung, 81.6%; in the test on NCI-H322M lung, 92.6%; with HOP-62 NSCLC, 96.4%; in the test on NCI-H522 lung it was 72%; in the test with A549/ATCC NSCLC it was 92.7%. Besides, the growth is 81.6% with 786-0 renal; 112% in the test with DU-145 prostate; 74.8% in the test with K-562 leukemia; 113% in the test on MALME-3M melanoma; 79.9% with MDA-MB-231 breast; 102% in the test with RXF 393 renal. Also, the growth in the test on SF-268 CNS was 81.4%; in the test on SF-295 CNS, 99.5%; with SF-539 CNS it was 104%; with UACC-257 melanoma, 91.4%; in the test on M14 melanoma, 98.3%.
Regarding `CC(=O)N(N=O)c1ccc([N+](=O)[O-])cc1Cl`, the growth is 34% with NCI-H23 lung; 68.3% in the test on NCI-H226 lung; 74.3% in the test on NCI-H322M lung; 97% in the test with HOP-62 NSCLC; 31.6% in the test with HOP-92 NSCLC; 61.7% in the test on A549/ATCC NSCLC. The growth with 786-0 renal was 74.1%; with COLO 205 colon, 97.6%; with DU-145 prostate, 82.2%; in the test with K-562 leukemia, 49.5%; in the test on MALME-3M melanoma, 58.9%; in the test on MDA-MB-231 breast, 58.9%. Besides, the growth was 83.9% in the test on RXF 393 renal; 78.5% in the test with SF-268 CNS; 66.9% in the test on SF-295 CNS; 72.7% in the test on SF-539 CNS; 45.4% with UACC-257 melanoma; 64.6% with M14 melanoma.
Turning to `Ic1ccc(SSc2ccc(I)cc2)cc1`, the growth in the test on NCI-H23 lung was 98%; in the test with NCI-H226 lung, 90.6%; with NCI-H322M lung it was 100%; with HOP-62 NSCLC, 108%; in the test with NCI-H522 lung, 86.7%; in the test on A549/ATCC NSCLC it was 74.1%. In addition, the growth with 786-0 renal was 92.6%; in the test on COLO 205 colon, 124%; in the test with DU-145 prostate it was 103%; in the test with K-562 leukemia, 95.5%; with MALME-3M melanoma it was 114%; in the test on MDA-MB-231 breast it was 87.8%. Also, the growth in the test on RXF 393 renal is 99.7%; with SF-268 CNS, 59.2%; in the test with SF-295 CNS, 77.5%; in the test with SF-539 CNS, 86.1%; in the test on UACC-257 melanoma it was 88.1%; in the test on M14 melanoma it was 104%.
As for `Oc1ccc2ccccc2c1/C=N\Nc1ccccn1`, the growth in the test with NCI-H23 lung is 0% (active); with NCI-H226 lung, 9.04% (active); with NCI-H322M lung, -12.6% (active); with HOP-62 NSCLC, -8.47% (active); in the test on NCI-H522 lung, 6.74% (active); with A549/ATCC NSCLC, 8.68% (active). For the same compound, the growth with 786-0 renal was -29.3% (active); in the test with COLO 205 colon, 91%; in the test with DU-145 prostate, 4.84% (active); in the test with K-562 leukemia, 16.1%; in the test with MDA-MB-231 breast, 25.1%; in the test with RXF 393 renal it was 18.3%. Besides, the growth was 16.8% in the test with SF-268 CNS; -42.7% (active) with SF-295 CNS; -4.88% (active) in the test on SF-539 CNS; 12.9% in the test with UACC-257 melanoma; -22.5% (active) in the test with M14 melanoma.
As for `N/C(=N\O)c1ccncc1`, the growth was 95.6% in the test on NCI-H23 lung; 117% in the test with NCI-H226 lung; 101% in the test on NCI-H322M lung; 93.6% in the test with HOP-62 NSCLC; 93.4% with NCI-H522 lung; 102% in the test with A549/ATCC NSCLC. Also, the growth is 100% with 786-0 renal; 103% in the test with COLO 205 colon; 104% with DU-145 prostate; 104% with K-562 leukemia; 108% in the test with MALME-3M melanoma; 102% in the test with MDA-MB-231 breast. The growth was 115% in the test with RXF 393 renal; 97.9% in the test on SF-268 CNS; 94.5% in the test with SF-295 CNS; 105% with SF-539 CNS; 106% in the test with UACC-257 melanoma; 99.8% with M14 melanoma.
On to `O=C(NC(=S)NNC(=S)NNc1ccccc1)c1ccccc1`, for which the growth in the test on NCI-H23 lung was 25.9%; with NCI-H226 lung, 40.6%; with NCI-H322M lung it was 68.2%; with HOP-62 NSCLC it was 43%; in the test on 786-0 renal, 67.7%; in the test on COLO 205 colon, 81%. Also, the growth in the test with DU-145 prostate was 98%; with K-562 leukemia, 9.51% (active); with MALME-3M melanoma it was 25.5%; in the test on MDA-MB-231 breast it was 78.2%; in the test with RXF 393 renal, 62.8%; with SF-268 CNS, 59.5%. Moreover, the results for the growth in the test with SF-295 CNS, with SF-539 CNS and in the test with M14 melanoma were 6.98% (active), 25.5% and 71.7%, respectively.
`Cc1c([C@H](C(Cl)Cl)[C@H](O)[C@H]2C[C@H](C)C(=O)O2)ccc2c1C(=O)[C@H]1[C@H]2C[C@@H](Br)[C@@]23O[C@@H](CO[C@H]2O)CC13C` (stereo partly drawn): the growth with NCI-H23 lung is 20.3%; in the test with NCI-H226 lung it was 42.9%; with NCI-H322M lung, 33.1%; in the test on HOP-62 NSCLC, 49.8%; in the test on HOP-92 NSCLC it was 69.2%; in the test on A549/ATCC NSCLC, -1.06% (active). Besides, the growth in the test with 786-0 renal is 40.1%; with DU-145 prostate, -34.9% (active); in the test on K-562 leukemia, 7.69% (active); in the test on MALME-3M melanoma, 77.9%; in the test with MDA-MB-231 breast, 4.9% (active); with RXF 393 renal, 15.5%. Besides, the figures for the growth with SF-268 CNS, in the test on UACC-257 melanoma and in the test with M14 melanoma were 33%, 61.9% and 33.2%, respectively.
Take `Brc1c(-c2ccncc2)nc2n1CCS2`: the growth was 113% in the test on NCI-H23 lung; 93.4% with NCI-H226 lung; 107% in the test with NCI-H322M lung; 103% in the test with NCI-H460 lung; 73.9% in the test on HOP-92 NSCLC; 76.5% in the test with NCI-H522 lung. For the same compound, the growth is 94.1% in the test on A549/ATCC NSCLC; 26.3% in the test on 786-0 renal; 120% in the test on COLO 205 colon; 116% in the test with DU-145 prostate; 111% in the test with K-562 leukemia; 114% in the test with MALME-3M melanoma. Also, the growth with MDA-MB-231 breast was 101%; with RXF 393 renal, 84.6%; in the test on SF-268 CNS, 107%; in the test on SF-295 CNS, 102%; with SF-539 CNS it was 119%; with UACC-257 melanoma, 91.1%.
